# Results: the supplement of paper PMC8728848
# Only a selection was taken, and the strongest signals are over-represented in it overall.
# B1: PX15618B-bfa-464-25-464 (Bacteroides fragilis) (protein)
# chain: DQEPPLYVNENDIFTSPTRIEATLNGLYAAIKNTGTKSLMGGKSYLVFDNRGDDVINISNNLVTLFNTYNMNVGITDAENADTWTYAYLAINKVNTFLQSLEGAREVAGENYDRYVQEAKFVRALAYYYLNNLYPTPYSVNPDAKSVPLRLTAEAGTENNNMPRSTVKQIYEHILSDLENISALDTEVNTYTGVTHATQAAANMLKMRVYMAMNEWDKAITAGELVTGYSLPEDVTLIYKAPYFSQESIFSLPMADTNIPNTQQSLAEYYYDGKIMLIDTKSGIMSKPDYSLATDKRIIAFKGEKDLLMKFTDAKTKLQWVPIFRYAETLLDLAECYANKAGGEATAKSLLKQVRGRSVDAATDPLNIDNLSGDALKEAIYNEKRLEFIGEGIRGIDIMRRGEHFIKVGENETINVGPSDEKYTWPIPQVELLLNKDINK
# Key:
# Test in all cases: glycan array binding signal (z-score within array); higher = stronger binding
# Settings in all cases: glycan notation: IUPAC condensed, linker removed
# Fuc(a1-2)Gal(b1-3)GalNAc = target: Fuc(a1-2)Gal(b1-3)GalNAc
# Outline: (§1)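 Arrays were curated from the Consortium for Functional Glycomics database, 3228 in total, and kept only where the protein sequence was available. Binding is expressed as a within-array Z-score. This score was averaged across arrays of the same protein sequence at different concentrations or buffers and across linkers, and negative values can be read as non-binding.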
# [1] = target: Fuc(a1-2)Gal(b1-3)GlcNAc(b1-3)[Fuc(a1-2)Gal(b1-3)GlcNAc(b1-6)]GalNAc
# Outline: as §1
# [2] = target: Fuc(a1-2)Gal(b1-3)[Fuc(a1-4)]GlcNAc(b1-3)[Fuc(a1-3)[Gal(b1-4)]GlcNAc(b1-6)]Gal(b1-4)Glc
# Outline: as §1
# [3] = target: Fuc(a1-2)Gal(b1-4)GlcNAc(b1-2)Man(a1-3)[Fuc(a1-2)Gal(b1-4)GlcNAc(b1-2)Man(a1-6)]Man(b1-4)GlcNAc(b1-4)GlcNAc
# Outline: as §1
# [4] = target: Fuc(a1-2)Gal(b1-4)GlcNAc(b1-3)Gal(b1-4)GlcNAc(b1-3)Gal(b1-4)GlcNAc
# Outline: as §1
# [5] = target: Fuc(a1-2)Gal(b1-4)[Fuc(a1-3)]GlcNAc(b1-2)[Fuc(a1-2)Gal(b1-4)[Fuc(a1-3)]GlcNAc(b1-4)]Man(a1-3)[Fuc(a1-2)Gal(b1-4)[Fuc(a1-3)]GlcNAc(b1-2)Man(a1-6)]Man(b1-4)GlcNAc(b1-4)GlcNAc
# Outline: as §1
# [6] = target: Fuc(a1-2)[Gal(a1-3)]Gal(b1-4)GlcNAc(b1-2)Man(a1-3)[Fuc(a1-2)[Gal(a1-3)]Gal(b1-4)GlcNAc(b1-2)Man(a1-6)]Man(b1-4)GlcNAc(b1-4)GlcNAc
# Outline: as §1
# [7] = target: Fuc(a1-2)[Gal(a1-3)]Gal(b1-4)GlcNAc(b1-2)Man(a1-3)[Fuc(a1-2)[Gal(a1-3)]Gal(b1-4)GlcNAc(b1-2)Man(a1-6)]Man(b1-4)GlcNAc(b1-4)[Fuc(a1-6)]GlcNAc
# Outline: as §1
# [8] = target: Fuc(a1-2)[GalNAc(a1-3)]Gal(b1-3)GlcNAc
# Outline: as §1
# [9] = target: Fuc(a1-2)[GalNAc(a1-3)]Gal(b1-3)GlcNAc(b1-2)Man(a1-3)[Fuc(a1-2)[GalNAc(a1-3)]Gal(b1-3)GlcNAc(b1-2)Man(a1-6)]Man(b1-4)GlcNAc(b1-4)GlcNAc
# Outline: as §1
# [10] = target: Fuc(a1-2)[GalNAc(a1-3)]Gal(b1-3)GlcNAc(b1-2)Man(a1-3)[Fuc(a1-2)[GalNAc(a1-3)]Gal(b1-3)GlcNAc(b1-2)Man(a1-6)]Man(b1-4)GlcNAc(b1-4)[Fuc(a1-6)]GlcNAc
# Outline: as §1
# [11] = target: Fuc(a1-2)[GalNAc(a1-3)]Gal(b1-4)[Fuc(a1-3)]GlcNAc(b1-3)GalNAc
# Outline: as §1
# [12] = target: Fuc(a1-3)[GalNAc(b1-4)]GlcNAc
# Outline: as §1
# Gal(a1-3)Gal = target: Gal(a1-3)Gal
# Outline: as §1
# Gal(a1-4)Gal(b1-4)Glc = target: Gal(a1-4)Gal(b1-4)Glc
# Outline: as §1
# [13] = target: Gal(a1-4)Gal(b1-4)GlcNAc(b1-2)Man(a1-3)[Gal(a1-4)Gal(b1-4)GlcNAc(b1-2)Man(a1-6)]Man(b1-4)GlcNAc(b1-4)GlcNAc
# Outline: as §1
# Gal(b1-3)Gal = target: Gal(b1-3)Gal
# Outline: as §1
# Gal(b1-3)GlcNAc = target: Gal(b1-3)GlcNAc
# Outline: as §1
# [14] = target: Gal(b1-3)GlcNAc(b1-3)Gal(b1-4)GlcNAc(b1-2)Man(a1-3)[Gal(b1-3)GlcNAc(b1-3)Gal(b1-4)GlcNAc(b1-2)Man(a1-6)]Man(b1-4)GlcNAc(b1-4)GlcNAc
# Outline: as §1
# [15] = target: Gal(b1-3)[Fuc(a1-4)]GlcNAc(b1-2)Man(a1-3)[Gal(b1-3)[Fuc(a1-4)]GlcNAc(b1-2)Man(a1-6)]Man(b1-4)GlcNAc(b1-4)[Fuc(a1-6)]GlcNAc
# Outline: as §1
# [16] = target: Gal(b1-3)[Neu5Ac(b2-6)]GalNAc
# Outline: as §1
# [17] = target: Gal(b1-4)GlcNAc(b1-2)Man(a1-6)[Man(a1-3)]Man(b1-4)GlcNAc(b1-4)GlcNAc
# Outline: as §1
# [18] = target: Gal(b1-4)GlcNAc(b1-2)[Gal(b1-4)GlcNAc(b1-4)]Man(a1-3)[Gal(b1-4)GlcNAc(b1-2)Man(a1-6)]Man(b1-4)GlcNAc(b1-4)GlcNAc
# Outline: as §1
# [19] = target: Gal(b1-4)GlcNAc(b1-2)[Gal(b1-4)GlcNAc(b1-6)]Man(a1-6)[Gal(b1-4)GlcNAc(b1-2)Man(a1-3)]Man(b1-4)GlcNAc(b1-4)GlcNAc
# Outline: as §1
# [20] = target: Gal(b1-4)GlcNAc(b1-3)Gal(b1-3)GalNAc
# Outline: as §1
# [21] = target: Gal(b1-4)GlcNAc(b1-3)Gal(b1-4)GlcNAc(b1-3)Gal(b1-4)GlcNAc(b1-3)Gal(b1-4)GlcNAc(b1-3)Gal(b1-4)GlcNAc(b1-2)[Gal(b1-4)GlcNAc(b1-3)Gal(b1-4)GlcNAc(b1-3)Gal(b1-4)GlcNAc(b1-3)Gal(b1-4)GlcNAc(b1-3)Gal(b1-4)GlcNAc(b1-6)]Man(a1-6)[Gal(b1-4)GlcNAc(b1-3)Gal(b1-4)GlcNAc(b1-3)Gal(b1-4)GlcNAc(b1-3)Gal(b1-4)GlcNAc(b1-3)Gal(b1-4)GlcNAc(b1-2)Man(a1-3)]Man(b1-4)GlcNAc(b1-4)[Fuc(a1-6)]GlcNAc
# Outline: as §1
# [22] = target: Gal(b1-4)GlcNAc(b1-6)Gal(b1-4)GlcNAc
# Outline: as §1
# Gal(b1-4)GlcNAc6P = target: Gal(b1-4)GlcNAc6P
# Outline: as §1
# Gal3S(b1-4)GlcNAc = target: Gal3S(b1-4)GlcNAc
# Outline: as §1
# Gal4S6S(b1-4)GlcNAc = target: Gal4S6S(b1-4)GlcNAc
# Outline: as §1
# GalNAc(a1-3)GalNAc = target: GalNAc(a1-3)GalNAc
# Outline: as §1
# [23] = target: GalNAc(a1-3)GalNAc(b1-3)Gal(a1-4)Gal(b1-4)GlcNAc
# Outline: as §1
# Glc(b1-4)Glc = target: Glc(b1-4)Glc
# Outline: as §1
# [24] = target: GlcNAc(a1-4)Gal(b1-4)GlcNAc
# Outline: as §1
# [25] = target: GlcNAc(a1-4)Gal(b1-4)GlcNAc(b1-3)Gal(b1-4)GlcNAc
# Outline: as §1
# [26] = target: GlcNAc(b1-2)[GlcNAc(b1-4)]Man(a1-3)[GlcNAc(b1-4)][GlcNAc(b1-2)[GlcNAc(b1-6)]Man(a1-6)]Man(b1-4)GlcNAc(b1-4)[Fuc(a1-6)]GlcNAc
# Outline: as §1
# [27] = target: GlcNAc(b1-2)[GlcNAc(b1-6)]Man(a1-6)[GlcNAc(b1-2)Man(a1-3)]Man(b1-4)GlcNAc(b1-4)[Fuc(a1-6)]GlcNAc
# Outline: as §1
# [28] = target: GlcNAc(b1-4)Gal(b1-4)GlcNAc
# Outline: as §1
# [29] = target: GlcNAc(b1-6)Gal(b1-4)GlcNAc
# Outline: as §1
# Man(a1-6)Man = target: Man(a1-6)Man
# Outline: as §1
# [30] = target: Neu5Ac(a2-3)Gal(b1-3)GlcNAc(b1-2)Man(a1-3)[GlcNAc(b1-4)][Neu5Ac(a2-3)Gal(b1-3)GlcNAc(b1-2)Man(a1-6)]Man(b1-4)GlcNAc(b1-4)GlcNAc
# Outline: as §1
# [31] = target: Neu5Ac(a2-3)Gal(b1-3)GlcNAc6S
# Outline: as §1
# [32] = target: Neu5Ac(a2-3)Gal(b1-4)GlcNAc(b1-3)Gal(b1-4)GlcNAc(b1-3)Gal(b1-4)GlcNAc(b1-2)Man(a1-3)[Neu5Ac(a2-3)Gal(b1-4)GlcNAc(b1-3)Gal(b1-4)GlcNAc(b1-3)Gal(b1-4)GlcNAc(b1-2)Man(a1-6)]GalNAc
# Outline: as §1
# [33] = target: Neu5Ac(a2-3)Gal(b1-4)GlcNAc(b1-3)Gal(b1-4)GlcNAc(b1-3)[Neu5Ac(a2-3)Gal(b1-4)GlcNAc(b1-3)Gal(b1-4)GlcNAc(b1-6)]GalNAc
# Outline: as §1
# [34] = target: Neu5Ac(a2-3)Gal6S(b1-4)GlcNAc
# Outline: as §1
# [35] = target: Neu5Ac(a2-3)[GalNAc(b1-4)]Gal(b1-4)GlcNAc(b1-3)GalNAc
# Outline: as §1
# [36] = target: Neu5Ac(a2-6)Gal(b1-4)GlcNAc(b1-6)[Gal(b1-3)]GalNAc
# Outline: as §1
# [37] = target: Neu5Ac(a2-8)Neu5Ac(a2-3)Gal(b1-4)GlcNAc
# Outline: as §1
# [38] = target: Neu5Ac9Ac(a2-3)Gal(b1-4)GlcNAc
# Outline: as §1
binder,measurement,setting,value
B1,glycan array binding signal (z-score),Fuc(a1-2)Gal(b1-3)GalNAc,-0.355
same,glycan array binding signal (z-score),[1],1.41
same,glycan array binding signal (z-score),[2],-0.516
same,glycan array binding signal (z-score),[3],8.2
same,glycan array binding signal (z-score),[4],0.251
same,glycan array binding signal (z-score),[5],4.25
same,glycan array binding signal (z-score),[6],1.41
same,glycan array binding signal (z-score),[7],-0.101
same,glycan array binding signal (z-score),[8],-0.308
same,glycan array binding signal (z-score),[9],0.241
same,glycan array binding signal (z-score),[10],0.028
same,glycan array binding signal (z-score),[11],0.311
same,glycan array binding signal (z-score),[12],1.31
same,glycan array binding signal (z-score),Gal(a1-3)Gal,0.348
same,glycan array binding signal (z-score),Gal(a1-4)Gal(b1-4)Glc,0.822
same,glycan array binding signal (z-score),[13],-0.514
same,glycan array binding signal (z-score),Gal(b1-3)Gal,0.33
same,glycan array binding signal (z-score),Gal(b1-3)GlcNAc,1.37
same,glycan array binding signal (z-score),[14],-0.678
same,glycan array binding signal (z-score),[15],0.153
same,glycan array binding signal (z-score),[16],-0.017
same,glycan array binding signal (z-score),[17],0.248
same,glycan array binding signal (z-score),[18],0.511
same,glycan array binding signal (z-score),[19],2.66
same,glycan array binding signal (z-score),[20],-0.13
same,glycan array binding signal (z-score),[21],19.3
same,glycan array binding signal (z-score),[22],0.086
same,glycan array binding signal (z-score),Gal(b1-4)GlcNAc6P,-0.626
same,glycan array binding signal (z-score),Gal3S(b1-4)GlcNAc,-0.305
same,glycan array binding signal (z-score),Gal4S6S(b1-4)GlcNAc,-0.852
same,glycan array binding signal (z-score),GalNAc(a1-3)GalNAc,-0.504
same,glycan array binding signal (z-score),[23],-0.273
same,glycan array binding signal (z-score),Glc(b1-4)Glc,-0.138
same,glycan array binding signal (z-score),[24],-0.125
same,glycan array binding signal (z-score),[25],-0.455
same,glycan array binding signal (z-score),[26],0.399
same,glycan array binding signal (z-score),[27],0.701
same,glycan array binding signal (z-score),[28],1.25
same,glycan array binding signal (z-score),[29],-0.393
same,glycan array binding signal (z-score),Man(a1-6)Man,0.302
same,glycan array binding signal (z-score),[30],0.609
same,glycan array binding signal (z-score),[31],-0.374
same,glycan array binding signal (z-score),[32],3.29
same,glycan array binding signal (z-score),[33],0.164
same,glycan array binding signal (z-score),[34],-0.187
same,glycan array binding signal (z-score),[35],0.625
same,glycan array binding signal (z-score),[36],1.16
same,glycan array binding signal (z-score),[37],-0.48
same,glycan array binding signal (z-score),[38],0.409
